# Bioassay records as filed in PubChem BioAssay.
# Rows were chosen to be rich in hits. Some 0.52% of all compounds tested hit in one or more screens of this group.
# PINK1 modulator – A Quantitative High throughput Screen to Identify Chemical Modulators of PINK1 Expression; 410,000 tested, 0.2% active; PINK1 immunofluorescence, high-content cytometry, 24 h; Potency, µM (series often up to 76.6 µM), inactives show at the highest dose activation (PINK1 increase), usual class: activators; AID 624263, 2012; active = well fitted activation curve with a large enough effect; inconclusive = small, poorly fitted or top-dose-only effect; cell line not stated here; note: % of control where 0% means no effect; nearly all actives have a fitted effect of over 65% in size
#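 PINK1 protein, normally rapidly degraded, was detected by immunofluorescence after 24 hour compound treatment of a stable cell line. Titration data (5 concentrations) came from laser-scanning cytometry, with CCCP-treated wells as controls.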
# Vif-APOBEC3F blk – qHTS for Inhibitors of Vif-A3F Interactions: qHTS; HeLa A3F-eYFP + Vif (tagged APOBEC3F with the HIV-1 protein that degrades it), YFP fluorescence increase; Potency, µM (titrated, usually from 46.1 µM), without a hit: top-dose activity, negative = active; 390,000 tested, 0.2% active; AID 602313, 2012; note: % of control where 0% means no effect; nearly all actives have a fitted effect of over 65% in size
#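 Fluorescence increase (Ex 488/Em 500-530) after overnight compound treatment at 37 deg C flags inhibition of Vif-driven A3F-eYFP loss in stable HeLa A3F-eYFP/Vif cells seeded overnight beforehand.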
# Vif-APOBEC3G blk – qHTS for Inhibitors of Vif-A3G Interactions: qHTS; HeLa A3G-eYFP + Vif (tagged APOBEC3G with the HIV-1 protein that degrades it), YFP fluorescence, overnight; 410,000 tested, 0.076% active; Potency, µM (highest dose often 46.1 µM), for the others: top-dose activity, negative = active, most hits filed as inhibitors; DNA dC->dU-editing enzyme APOBEC-3G (Homo sapiens), Q9HC16; note: % is set by controls: 0 for no effect and ±100 for the full control effect; nearly all actives have a fitted effect of over 60% in size
# Target sequence (Q9HC16 whole entry, looked up): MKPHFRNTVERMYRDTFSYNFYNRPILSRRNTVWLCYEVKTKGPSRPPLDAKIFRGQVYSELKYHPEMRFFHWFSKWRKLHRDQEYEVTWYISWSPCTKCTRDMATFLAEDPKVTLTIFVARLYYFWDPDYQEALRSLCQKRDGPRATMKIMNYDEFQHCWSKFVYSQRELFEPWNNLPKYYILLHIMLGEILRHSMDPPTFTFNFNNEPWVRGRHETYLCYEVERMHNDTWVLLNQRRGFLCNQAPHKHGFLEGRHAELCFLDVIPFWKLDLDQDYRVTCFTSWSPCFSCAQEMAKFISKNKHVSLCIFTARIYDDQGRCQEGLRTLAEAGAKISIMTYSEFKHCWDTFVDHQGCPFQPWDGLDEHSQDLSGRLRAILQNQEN
#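 HeLa cells stably expressing Vif and C-terminally eYFP-tagged A3G, seeded overnight at 37 deg C, then exposed to compound by pintool overnight at 37 deg C. Rise in yellow fluorescence (Ex 488/Em 500-530, Acumen) marks blocked Vif-driven A3G degradation.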
# Epigenetic derep – Quantitative High-Throughput Screen for Regulators of Epigenetic Control; murine LDR cells, GFP reporter derepression, 30 h; Potency, µM (series often up to 53.9 µM), without a hit: top-dose GFP activation, hits mostly activators; 280,000 tested, 0.2% active; note: % of control where 0% means no effect; nearly all actives have a fitted effect of over 60% in size
#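 Murine LDR cells carrying a silenced, genomically integrated CMV-driven GFP reporter were exposed to compound for 30 hours at 37 C. After PBS washes, GFP-positive cells (20–120 um objects) were counted by laser-scanning microplate cytometry.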
# * = called active by the depositor; u = inconclusive; x = no result shown; [ ] = remark or other dose. Unless noted, calls come from the whole dose curve; as a rule, active = well fitted curve in the direction sought with a large enough effect; inconclusive = small, poorly fitted or top-dose-only effect, or another doubt; inactive = no such curve, though single readings can be large; an effect the other way counts as inactive or inconclusive. Potency is the fitted concentration of half-maximal effect.
SMILES,PINK1 modulator,Vif-APOBEC3F blk,Vif-APOBEC3G blk,Epigenetic derep
C/C(=N\Nc1ncc(Cl)cc1Cl)c1ccccn1,0%,u,2%,0.63µM*
Cc1cc(C([O-])=C(C(=S)Nc2ccc(F)cc2)[n+]2ccccc2)c(C)n1-c1ccc(F)cc1,8%,-1%,-9%,x
N#Cc1cccc(NC(=O)CSc2ccccc2)c1,1%[38.3 µM],-11%,1%,-2%
CCN(CC)c1ccc(/C=C/C(=O)c2ccc(Br)cc2)cc1,18%,25µM*,u,16%
CC(=O)N1c2ccc(S(=O)(=O)NCC3CCC(C(=O)Nc4ccc(F)cc4)CC3)cc2CC1C (stereo unspecified),-1%,-9%,-4%,-1%
COc1ccccc1N1C(=O)c2cccc3c(N(C)CCO)ccc(c23)C1=O,1%,u,u,x
CC(=O)NC(c1cc(Cl)c2cccnc2c1O)C(C)C (stereo unspecified),5%,8.9µM*,-6%,x
Cc1ccc(Nc2c([N+](=O)[O-])ccc3nonc23)c(C)c1,5%,5%,1%,x
CC(C)c1c(C#N)c(N)nc(SCC(=O)c2cc3ccccc3oc2=O)c1C#N,u,0%,-6%,16%
Cc1cccc2c(Nc3ccc4c(c3)OCO4)nc(CN3CCC(N4CCCCC4)CC3)nc12,9%,x,x,x
Cc1ccccc1CN1CCc2nnc(C(C)NC(=O)c3cc(F)ccc3F)n2CC1 (stereo unspecified),0%,x,x,x
CC(=O)NC(c1cc(Cl)c2ccccc2c1O)C(C)C (stereo unspecified),12%,4%,u,x
O=C(NC1CCCCCC1)c1ccc2c(c1)sc1nc(-c3ccccc3)cn12,0%,5µM*,0%,1%
CCOC(=O)c1ccc(NC(=O)CSc2nc(-c3cccs3)cc(C(F)(F)F)c2C#N)cc1,0%,4µM*,u,10µM*
COc1cc(=O)n2c(c1C(=O)NCc1nonc1C)CCN(Cc1c[nH]c3ccccc13)CC2,1%,x,x,x
Cc1ccc(/C=C2/Sc3ccc(C(=O)NCc4ccccn4)cc3NC2=O)cc1,28µM*,u,-8%,x
COC(=O)c1ccc(C(=O)NCC2Cc3cc(F)cc(-c4cncnc4)c3O2)cc1 (stereo unspecified),1%,x,x,x
O=C(NCCc1nnc2n1CCN(CC1CC=CCC1)CC2)c1ccc(F)cc1 (stereo unspecified),-1%,x,x,x
CCc1cc(C(=O)NCCN2Cc3ccccc3OC(c3ccsc3)C2)n(C)n1 (stereo unspecified),1%,x,x,x
COc1ccc(N/C=C/C(=O)c2sc(-c3ccccc3)nc2C)cc1,7%,-11%,11µM*,2%
OCCCn1c(C2CCCN2c2nc(-c3ccc(Cl)cc3)cs2)nc2cc(Cl)c(N3CCCCC3)cc21 (stereo unspecified),8%,u,-6%,x
CCCN(CCC)c1ccc(/C=C/c2sc3ccccc3[n+]2CCCCI)cc1,14µM*,x,-26%,x
CCOC(=O)N1CCc2c(sc3c2c(=O)n(-c2ccc(F)cc2)c(=O)n3CC(=O)c2ccc(Cl)cc2)C1,0%,u,-17%,16µM*
CCCN(C(=O)CSc1n[nH]c(-c2ccc(OC)cc2)n1)c1c(N)n(Cc2ccccc2)c(=O)[nH]c1=O,3%,25µM*,-23%,x
CCOC(=O)/C=c1\s/c(=C\c2ccc3cc(OC)ccc3c2)c(=O)n1CC(=O)NCc1ccc2c(c1)OCO2,20µM*,-3%,2%,7.9µM*
SMILES,PINK1 modulator,Vif-APOBEC3F blk,Vif-APOBEC3G blk,Epigenetic derep
Cn1cc(CN2CCOc3ccc(C(O)C4CCCCC4)cc3C2)cn1 (stereo unspecified),0%,x,x,x
Cc1ccc(-c2cc(-c3ccco3)c3c(N)c(C(=O)NN)oc3n2)cc1,2%,11µM*,u,11%
CCOC(=O)[C@@H]1[C@H]2COc3cc(OC)ccc3[C@@H]2N2C(=O)N(c3ccc(C(F)(F)F)cc3)C(=O)[C@@]12C,1%,2%,0%,x
Cc1cccc(NC(=O)CSc2nc(-c3cccs3)cc(C(F)(F)F)c2C#N)c1,6%,3%,-2%,14µM*
NC1=NC(=O)/C(=C/c2c(OS(=O)(=O)c3ccc(Cl)cc3)ccc3ccccc23)S1,13µM*,-15%,-2%,-2%
C/C(=N\OC(=O)c1c(-c2c(F)cccc2Cl)noc1C)c1nccs1,5%,-9%,1%,-4%
CCOC(=O)C1=C(O)c2ccccc2C(=O)/C1=C\c1ccc(C)cc1,10%,25µM*,u,u
